This passage reports inhibition results from PubChem BioAssay AID1578 (Sanford-Burnham Center for Chemical Genomics, 2009).

About 3,000 (1%) of roughly 290,000 compounds were called active. Rule as the data show it: active = inhibition mostly above about 36% (no sharp cut-off); inactive = mostly below about 34%. The entries come from a sample that favours actives as a whole.

This test in a line: inhibition of NOD1-driven NF-kB reporter – cell-based, luminescence, uHTS, primary screen (AID 1578).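 Also: HEK-293T reporter cells stimulated with the NOD1 agonist gamma-tri-DAP.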 The note with it: NOD1-driven NF-kB luciferase reporter cells, at 4 µM, active compounds read high.
For `Fc1ccc(NC(=S)Nc2ccc(Cl)cc2Cl)cc1`, the inhibition is -28.8% (inactive).
For the compound `ON1C(c2ccc(Cl)cc2Cl)N(O)[C@H]2CCCC[C@H]21` (stereo partly drawn), the inhibition was -8.4% (inactive).
As for `Cc1cc(C)c(-n2c(SCCS(=O)(=O)c3ccc(F)cc3)n[nH]c2=O)c(C)c1`, the figure is 69.7% (active); as for `CCc1ccc(N(CC(=O)NC2CCCCC2)S(=O)(=O)c2c(C)noc2C)cc1`, -14.8% (inactive).
The result for `c1ccc(CN=C2NN=C(c3cc4ccccc4o3)CS2)cc1` reads -43% (inactive).
The result for `CCN(CC)CCCN1C=C2C(=O)C(C)(OC(=O)C3CCCC3)C(=O)C=C2C=C1c1ccsc1` (stereo not drawn) reads -2% (inactive).
With `Cc1ccc2cc(C#N)c(NCCNC(=S)NCCCN(C)C)nc2c1C`, the inhibition is -23.4% (inactive).
The result for `O=C(O)c1ccc2c(=O)n3c(nc2c1)/C(=C/c1ccccc1Br)CC3` reads -85.4% (inactive); that for `CC(NC(=O)c1cc(COc2ccc3ncccc3c2)on1)c1ccc(F)cc1` (stereo not drawn), 7.2% (inactive).
As for `N#Cc1c(C(F)(F)F)cc(-c2ccc(F)cc2)[nH]c1=O`, the figure is -17.2% (inactive); as for `O=C(CSc1ccc2nnc(-c3ccncc3)n2n1)Nc1ccc2c(c1)OCCO2`, 9.6% (inactive); as for `CCN1C(=O)/C(=C\N(C(C)=O)c2ccccc2)OC1=S`, 55.5% (active).
The result for `O=C(CCN1C(=O)/C(=C/c2ccccc2)SC1=S)NNC(=O)c1ccncc1` reads -47.5% (inactive); that for `COc1ccc(/C=N\n2nnc3ccccc32)cc1`, 42% (active); that for `COCCN1C(=O)c2ccccc2C(C(=O)N2CCN(c3ccccn3)CC2)C1c1ccc(F)cc1` (stereo not drawn), 13.2% (inactive).
Consider `COc1ccccc1N1CCN(C(=O)CSc2nc3ccccc3nc2N2CCCCC2)CC1`, for which the inhibition is 8.8% (inactive).
In the case of `O=C(COc1ccccc1)Nc1ccccc1NS(=O)(=O)c1cccs1`, the inhibition was 15.4% (inactive).
As for `CCCCC(O)(CCCC)C(=O)NN(C(=O)CCl)c1ccccc1`, the figure is 8.2% (inactive); as for `CCC(=O)N1CCc2cc(S(=O)(=O)NCCC(=O)N3CCN(c4ccccc4)CC3)ccc21`, -26.5% (inactive).
As for `COc1ccc(C(=O)N/C(=C\c2cccs2)C(=O)N2CCN(C)CC2)cc1OC`, the figure is -14.2% (inactive).
As for `COc1ccccc1C(=O)Nc1cccnc1`, the figure is -35.2% (inactive).
`CCOCCCNC(=O)NC(=O)CN1CCN(S(=O)(=O)c2ccc3c(c2)OCCO3)CC1`: the inhibition is -47% (inactive).
As for `c1coc(CNc2nc3ccccc3n2CCN2CCOCC2)c1`, the figure is 43.1% (active); as for `O=C(c1ccco1)N(Cc1ccco1)Cc1cc2ccccc2[nH]c1=O`, 5.8% (inactive); as for `COc1ccc(/C=N/Nc2ccc(C(=O)O)cc2)cc1Br`, 50.9% (active).
The result for `Cc1ccc(Nc2nnc(-c3ccc4c(c3)OCO4)o2)c(C)c1` reads -19.5% (inactive); that for `COC(=O)NC(=C(Cl)Cl)S(=O)(=O)c1ccccc1`, 74.9% (active).
As for `Cc1cccn2cc(-c3cc4ccccc4oc3=O)nc12`, the figure is -21.9% (inactive).
Consider `N=c1sccn1CC(=O)Nc1cccc(Oc2ccccc2)c1`, for which the inhibition is 16.7% (inactive).
The result for `CC(=O)/C(C#N)=C1\NC(=O)C(Cc2ccc(C)c(Cl)c2)S1` (stereo not drawn) reads 26.5% (inactive).
The result for `COc1cccc(C(=O)Nc2ccc(Cl)c(C(F)(F)F)c2)c1` reads -30.7% (inactive).
Consider `CCC(C)NC(=O)c1cc(Cl)c(NC(=O)C2=C(C)OCCS2)cc1OC` (stereo not drawn), for which the inhibition was -9.8% (inactive).
As for `Cc1cccc(Cc2cnc(N3C(=N)SC(c4ccccc4)C3=O)s2)c1` (stereo not drawn), the figure is 95.5% (active); as for `O=C(Nc1ccc(NC(=O)c2cccs2)cc1)c1cccs1`, -30.2% (inactive).
As for `C/C(=N\NC(=O)C1CC1(c1ccccc1)c1ccccc1)c1cccc([N+](=O)[O-])c1` (stereo not drawn), the figure is -12.5% (inactive); as for `CCN(CC)c1ccc(/C=C(\C#N)c2ccccn2)cc1`, -55.6% (inactive).
The result for `COC(=O)C1=C(Cn2cnc3ccccc32)NC(=O)NC1c1cc(C)ccc1C` (stereo not drawn) reads 14.7% (inactive); that for `Cc1nc2ccc(Cl)cn2c1C(=O)NN`, -35.5% (inactive).
In the case of `Cc1cc(C)[n+](-c2ccc(C(C)C)cc2)c2[nH]c(=O)[nH]c(=O)c12`, the inhibition was -20.8% (inactive).
The result for `COC(=O)c1cccc(NC(=O)/C=C/c2ccc3c(c2)OCO3)c1` reads 69% (inactive).
The result for `CCC(C)NC(=O)Nc1ccc(Br)cc1` (stereo not drawn) reads -16% (inactive); that for `Cc1ccc2occ(/C=N/NC(=O)c3ccccc3O)c(=O)c2c1`, -14.7% (inactive); that for `O=c1[nH]c2ccc(NC(=S)NC3CCCCC3)cc2[nH]1`, 0.4% (inactive).
The result for `Cc1[nH][nH]c(=O)c1C(c1c(C)[nH][nH]c1=O)c1cn(Cc2cccc3ccccc23)c2ccccc12` reads 10.6% (inactive).
Turning to `Cc1ccc(C)c(S(=O)(=O)NCc2ccncc2)c1`, the inhibition is 34.2% (inactive).
The result for `COc1ccc(C(=O)N/C(=C\c2ccccc2)C(=O)Nc2ccc(C(=O)O)cc2)cc1` reads 0.4% (inactive); that for `CC(=O)N/C(=C\c1ccc(F)cc1)C(=O)OCc1ccccc1`, -8% (inactive); that for `COc1ccc(OC)c(NS(=O)(=O)c2ccc(-c3coc(C)n3)cc2)c1`, 29.1% (inactive).
In the case of `O=[N+]([O-])c1ccc(COc2ccc(-c3[nH]ncc3-c3ccc(Cl)cc3)c(O)c2)cc1`, the inhibition is 5.4% (inactive).
As for `Cc1c(/C=N/NC(N)=O)c2ccccn2c1C(=O)c1ccc(F)cc1`, the figure is 15.7% (inactive).
As for `O=[N+]([O-])c1ccc(Cl)c(CN2CCN(c3ncccn3)CC2)c1`, the figure is -27.2% (inactive); as for `C/C(=N\NC(=S)Nc1cccc(C)c1)c1ccccc1`, -16.7% (inactive); as for `COc1ccccc1-c1cc(C(=O)Nc2ccccc2SC)no1`, -10% (inactive).
As for `COc1ccc(COc2cc(-c3cccc(OC)c3)nc3ccc(NC(=O)c4cccnc4)cc23)cc1`, the figure is 78.1% (active); as for `COc1ccccc1N(C(C)=O)c1nc(C)cc(C)c1C#N`, -33.1% (inactive); as for `N#CCC(=O)Nc1ccc(C(=O)OCC(=O)NCCCc2ccccc2)cc1`, 5.1% (inactive).
Turning to `O=C(CN(Cc1ccco1)C(=O)CNS(=O)(=O)c1ccc(F)cc1)NCCc1ccccc1`, the inhibition is -27.1% (inactive).
The result for `O=C(NC1CCCN(c2ccc(C(F)(F)F)cn2)C1)c1ccncc1` (stereo not drawn) reads -22% (inactive); that for `O=C(Nc1cc(Sc2ccccn2)cc([N+](=O)[O-])c1)c1cccc(Cl)c1`, 15.3% (inactive).
As for `CN(CCC#N)C(=O)COC(=O)c1ccccc1C(=O)c1ccc(Cl)c([N+](=O)[O-])c1`, the figure is 55.1% (active); as for `N#Cc1cc([N+](=O)[O-])ccc1NCC1CCCO1` (stereo not drawn), -26.2% (inactive).
As for `O=C(Nc1ccc([N+](=O)[O-])cn1)c1ccc2c(c1)OCO2`, the inhibition is -49.4% (inactive).
The result for `COc1ccc(-n2c(C)cc(/C=C3\SC(=S)NC3=O)c2C)cc1` reads -70.7% (inactive); that for `Cc1cc(NC(=O)C(C)SCC(=O)N(C)CC(=O)Nc2ccc(Br)cc2C)no1` (stereo not drawn), -22.8% (inactive); that for `O=C(N/N=C/c1ccc(-c2cccc(C(F)(F)F)c2)o1)c1ccccc1O`, 86.8% (active).
As for `COC(=O)NC(NS(=O)(=O)c1ccccc1)(C(=O)OC)C(F)(F)F` (stereo not drawn), the figure is -0.4% (inactive); as for `Cc1ccc(SCC(=O)NC2CCCCCC2)cc1`, -50.8% (inactive).
As for `CC(=O)c1cc2c(cc1NC(=O)CCn1cccc1)OCO2`, the figure is 5% (inactive).
Turning to `COc1ccc(C2C=C(Nc3ccccc3)C(=O)N2c2ccccc2)cc1OC` (stereo not drawn), the inhibition was 4.9% (inactive).
The result for `COc1cccc(C2CC(c3cccs3)=NN2S(C)(=O)=O)c1` (stereo not drawn) reads 47.7% (active).
The result for `COc1ccc(CCNC(=O)c2cccs2)cc1OC` reads -51.6% (inactive); that for `Cn1cc2ccc([N+](=O)[O-])cc2n1`, -6.5% (inactive).
As for `COc1ccc(-c2cc3nc[nH]c(=O)c3s2)cc1`, the figure is -1.7% (inactive); as for `CCCC(=O)OC/C(O)=C(\C#N)c1nc2ccccc2[nH]1`, 105% (active).
Consider `CC1CC(C)CN(c2ncnc3c2cnn3-c2ccc(Cl)cc2)C1` (stereo not drawn), for which the inhibition was 1.3% (inactive).
As for `C[C@H]1CCC[C@]2(C)C[C@H]3OC(=O)C(CN4CCCCCC4)[C@H]3C=C12` (stereo partly drawn), the figure is 34% (active); as for `CCn1cc(C(=O)OCC(=O)c2cc(C)n(-c3ccccc3)c2C)c(=O)c2ccc(C)nc21`, 6.2% (inactive).
The result for `COc1ccc(NC(=O)c2nnn(CC(=O)Nc3ccc4c(c3)OCO4)c2N)c(OC)c1` reads -46.4% (inactive); that for `CCOc1ccc2nc(SCC(=O)N3CCCCCC3)c(C#N)cc2c1`, -18.2% (inactive).
Consider `Cc1cc(C)n(C(=O)c2ccc(C)c(Br)c2)n1`, for which the inhibition is -2.6% (inactive).
With `COc1ccc(-n2c(C)cc(C(=O)CCl)c2C)cc1`, the inhibition is 39.1% (inactive).
As for `O=C(CSC(=S)N1CCCCC1)Nc1nc(-c2ccccc2)c(-c2ccccc2)o1`, the figure is 9.9% (inactive); as for `CCOC(=O)c1ccc(N2C(=O)C=CC2=O)cc1`, 80.8% (active); as for `Cc1ccc(NC(=O)c2cc(C)nc3ccccc23)c(C)c1`, -34.7% (inactive).
The result for `CCOC(=O)CC(=O)CSc1nc2ccccc2c(=O)n1-c1ccc(C(=O)N2CCOCC2)cc1` reads 6.8% (inactive).
`COC(=O)c1cc(CNC(=O)c2ccc(N3CCCC3)c([N+](=O)[O-])c2)ccc1OC`: the inhibition was -43.2% (inactive).
As for `N/C(=N\OC(=O)c1ccc([N+](=O)[O-])cc1Cl)c1ccccn1`, the figure is 45.8% (inactive); as for `O=C(CC1C(=O)N(c2ccccc2)C(=O)N1C1CCCCC1)Nc1ccccc1` (stereo not drawn), 11.7% (inactive).
The result for `CC(=O)CSc1ccc(-c2nc3cc(C)c(C)cc3[nH]2)cn1` reads 58.4% (active); that for `Cc1ccc(CN2CCN(Cc3cccn3-c3ccc(Cl)cn3)CC2CCO)o1` (stereo not drawn), -17.4% (inactive); that for `CCC(c1nnc(SCC(=O)NC23CC4CC(CC(C4)C2)C3)o1)N(C)C` (stereo not drawn), -5.8% (inactive).
The result for `C/C(=N\OCc1cccc(C(=O)O)c1)c1ccc(Cl)cc1` reads 47.4% (active); that for `CCOC(=O)c1[nH]c(C)c(CN(CCc2ccc(OC)c(OC)c2)C(=O)CCCC(=O)O)c1C`, -27.8% (inactive); that for `O=C(CN1CC[n+]2c(-c3ccccc3)csc21)c1ccc(Br)cc1`, -9.1% (inactive).
For `O=C(CCC(=O)NC1CCCCCCC1)Nc1nnc(C(F)(F)F)s1`, the inhibition is 4.2% (inactive).
The result for `Fc1ccc(-c2cnn3c(-c4ccncc4)ccnc23)cc1` reads -51.9% (inactive); that for `CN1C(=O)SC(Nc2cccc3ccccc23)C1=O` (stereo not drawn), -30.3% (inactive); that for `COc1ccc2cc(CCNC(=O)c3cccc([N+](=O)[O-])c3)c(=O)[nH]c2c1`, 45.6% (active).
